TIM10 inh = inhibits growth of TIM10 yeast strain; S. cerevisiae TIM10 strain growth, BacTiter-Glo luminescence, 24 h; inhibition, % at 10 µM; actives 1.4% (n = 330,000);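 active means inhibition of 40% or more at the single tested concentration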;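 further: wild-type TIM10 isogenic control strain grown at permissive 25 °C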
SKKanGAS inh = SKKanGAS growth inhibition | S. pyogenes SKKanGAS, kanamycin growth, BacTiter-Glo, 6 h | inhibition, % at 7.5 µM | actives 1.3% (n = 300,000) | AID 1662;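 active means mean replicate score, as percent of positive control median, at least 50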;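 further: strain carries kanamycin resistance gene driven by streptokinase promoter and grows in 40 µg/ml kanamycin; loss of luminescence reflects streptokinase promoter inhibition or plain growth inhibition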
tim23-1 inh = inhibits growth of tim23-1 mutant yeast | AID 463212 | inhibition, % at 20 µM | actives 1.3% (n = 330,000) | S. cerevisiae tim23-1 growth, BacTiter-Glo luminescence, 24 h;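 active means growth inhibition of the mutant yeast at or above 50%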;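 further: temperature-sensitive mutant grown at 25 °C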
V-ATPase pH = yeast V-ATPase proton transport regulation by pHLuorin; actives 0.37% (n = 350,000); AID 504577; response, % at 10 µM; S. cerevisiae, pHLuorin cytosolic pH fluorescence; in the data active means response mostly above about 7.3%, no sharp cut-off; inactive means mostly below about 5.4%; further: actives read high
PfHsp90 yeast 2 = growth inhibition of yeast expressing Plasmodium Hsp90. actives 0.32% (n = 310,000). S. cerevisiae expressing PfHsp90, BacTiter-Glo ATP, 48 h; yeast lacking PDR1 and PDR3 efflux regulators. inhibition, % at 9.4 µM;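 active means every replicate shows inhibition above about 80%, whatever the replicate mean, limit read from the data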
tim10-1 inh = tim10-1 yeast growth inhibition. S. cerevisiae tim10-1 ts strain growth, BacTiter-Glo, 24 h. inhibition, % at 20 µM. actives 2.2% (n = 330,000);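 active means inhibition of at least 40%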;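 further: mutant grown at 25 °C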
A number is an active result; 0 = inactive; - = not tested or not shown. Sampled rows, rich in hits. Any-hit rate of the full collection: about 4.6%.

SMILES	TIM10 inh	SKKanGAS inh	tim23-1 inh	V-ATPase pH	PfHsp90 yeast 2	tim10-1 inh
CCCCCn1c(=O)c(C(=O)Nc2ccccc2C)c(O)c2ccccc21	0	0	0	0	0	0
CCCCn1c(=O)c(C(=O)Nc2ncccc2C)c(O)c2ccccc21	0	107	0	0	0	0
CCCC12CN3CC(CCC)(CN(C1)C3c1ccccn1)C2=O (stereo unspecified)	0	75	0	0	-	0
C=Cc1cc(OC)c2c(c1)c(=O)oc1c2cc(OC)c2c(O)ccc(C3OC(C)C(O)C(C)(O)C3O)c21 (stereo unspecified)	-	-	-	0	0	-
C=C(C)[C@@H]1[C@H]2OC(=O)[C@H]1[C@]1(O)C[C@H]3O[C@]34C(=O)O[C@H]2[C@]14C	-	-	-	0	0	-
CCCCn1c(O)c(/C=N/NC(=O)c2ccncc2)c(=O)[nH]c1=S	0	106	0	0	0	0
Oc1c(Cl)cccc1Cc1cc(Cl)cc(Cl)c1O	-	-	-	0	109	-
CN(C)C1C(=O)C(C(N)=O)=C(O)C2(O)C(=O)C3=C(O)c4c(O)cccc4C(C)(O)C3C(O)C12 (stereo unspecified)	0	105	0	0	0	0
COC[C@H]1OC(=O)c2coc3c2[C@@]1(C)C1=C(C3=O)[C@@H]2CCC(=O)[C@@]2(C)C[C@H]1OC(C)=O	-	-	-	0	106	-
CCCCn1c(O)c(C(C)=Nc2ccc(OCC)cc2)c(=O)[nH]c1=O	0	65	0	0	0	0
CC(=O)OC(C)(C)/C=C/C(=O)[C@](C)(O)C1[C@H](O)C[C@@]2(C)C3CC=C4C(C[C@H](O)C(=O)C4(C)C)[C@]3(C)C(=O)C[C@]12C (stereo partly specified)	0	-	0	0	0	0
CN1CCN(c2ccc([N+](=O)[O-])c3no[n+]([O-])c23)CC1	-	104	-	0	0	-
Cc1nc(C)c(C(=O)NN=Cc2ccc(N(CCCl)CCCl)cc2)s1	-	-	-	0	0	-
COC(=O)C1=C(C(=O)OC)SC2(S1)C(C(=O)OC)=C(C(=O)OC)Sc1c2ssc1=O	-	-	-	0	117	-
CS(=O)(=O)N1Cc2ccccc2-n2nncc2C1	-	-	-	0	0	-
CC1=CC2OC3CC4OC(=O)C=CC=CC(=O)OCCC(C)C(O)C(=O)OCC2(CC1)C4(C)C31CO1 (stereo unspecified)	-	-	-	0	105	-
CC(C)c1oc(=O)cc2c1[C@@H](O)[C@H]1OC(=O)[C@@]3(C)C[C@@H](O)[C@@H](O)[C@@]2(C)C13 (stereo partly specified)	0	0	0	0	0	0
C[C@]12CCC3C(CC[C@H]4C[C@@H](O)CC[C@]34C)C1C[C@@H](Br)[C@H]2O (stereo partly specified)	0	-	0	-	-	0
CCCC12CN3CCN(C1)CC(CCC)(C3)C2=O	0	0	0	0	0	0
CCCC/C(C)=C/[C@@H](NP(=O)(c1ccccc1)c1ccccc1)c1ccccc1	0	73	0	0	0	0
N[C@@H]1CCCC[C@H]1N.O=C(O)C(=O)O.[Pt]	0	0	0	-	-	0
CCCCCP(=O)(O)c1ccccc1	0	0	0	0	-	0
O=C(Nc1cccnc1)c1c(O)c2c(n(Cc3ccccc3)c1=O)CCCC2	0	52	0	0	0	0
Oc1c(Cl)cc(Cl)cc1CN1CCN(Cc2ccccc2)CC1	0	0	0	0	0	0
CCCCCCn1c(=O)c(C(=O)Nc2nnc(C)s2)c(O)c2ccccc21	0	0	0	-	-	0
SMILES	TIM10 inh	SKKanGAS inh	tim23-1 inh	V-ATPase pH	PfHsp90 yeast 2	tim10-1 inh
CC1Oc2cc3c(-c4c(O)cc(O)c5c(O)c6c(cc45)OC(C)C(C)C6=O)c(O)cc(O)c3c(O)c2C(=O)C1C (stereo unspecified)	0	107	0	0	0	0
CCCCC/C=C\C/C=C\C/C=C\C/C=C\CCCC(=O)Nc1ccc(O)cc1	-	107	-	-	-	-
c1cc2c(cc1N1CCCCC1)C1CC2CCN1 (stereo unspecified)	-	-	-	0	0	-
Brc1ccc2[nH]cc(C=NN3CCCCCC3)c2c1	-	-	-	0	0	-
CC(=O)OC1=CC[C@H]2[C@@H]3CC[C@H]4C[C@H](OC(C)=O)[C@@H](OC(C)=O)C[C@]4(C)[C@H]3CC[C@]12C	0	-	0	0	0	0
CCCCCCC(=O)N/N=C/c1c(O)n(CCCC)c(=S)[nH]c1=O	0	84	0	0	0	0
CC(C)COC(=O)N1Cc2ccccc2-n2nncc2C1	-	-	-	0	-	-
Cc1ccc(OP(=O)(Nc2cccc(C)c2)Oc2ccc(C)cc2)cc1	0	76	0	0	0	0
CN1C(=O)/C(=C\c2ccc(N3CCCCCC3)cc2)C(=O)NC1=S	0	0	0	0	0	0
CC1([N+](=O)[O-])COP(=O)(NC2CC2)OC1 (stereo unspecified)	-	-	-	0	0	-
CCCNC1=C(C)C(=O)C2=C(C1=O)C(COC(N)=O)[C@]1(OC)C3NC3CN21 (stereo partly specified)	0	109	0	0	0	0
CC(C)(C)c1ccc(CSc2cnn(C(C)(C)C)c(=O)c2Cl)cc1	0	59	0	0	0	0
CCCCCCn1c(=O)c(C(=O)Nc2ncccc2C)c(O)c2ccccc21	0	94	0	0	0	0
CCCCn1c(=O)c(C(=O)Nc2nnc(C(C)C)s2)c(O)c2ccccc21	0	95	0	-	-	0
C/C(=N\NC(=O)c1ccccc1O)c1c(O)n(C2CCCCC2)c(=O)[nH]c1=O	0	50	0	0	0	0
CC1(c2ccc(Cl)cc2Cl)OCC(Cn2cncn2)O1 (stereo unspecified)	0	0	0	0	0	0
C/C(=N\N1CCCCCC1)c1c(O)n(-c2ccccc2C)c(=O)[nH]c1=O	0	0	0	0	0	0
O[C@@H]1CCCN2CCc3c([nH]c4ccccc34)[C@H]12	-	98	-	0	0	-
CN1C(=O)/C(=C/c2ccc(Cl)s2)C(=O)NC1=S	-	0	-	25	94	-
Oc1ccc2c3c1O[C@H]1c4[nH]c5ccccc5c4C[C@@]4(O)[C@@H](C2)N(CC2CC2)CC[C@]314	0	-	0	0	0	0
Cc1ccccc1CN1CCCN(Cc2ccc(Cl)cc2)S1(=O)=O	0	63	0	0	0	0
CC1=CC(C)CC(C)OC(=O)CC(c2ccc(O)cc2)NC(=O)C(Cc2c(Br)[nH]c3ccccc23)N(C)C(=O)C(C)NC(=O)C(C)C1 (stereo unspecified)	-	-	-	0	105	-
O=[N+]([O-])c1ccc(N(CCO)CCO)c2c1no[n+]2[O-]	-	-	-	0	-	-
Cn1c(O)c(/C=N/NC(=O)c2ccncc2)c(=O)[nH]c1=S	0	0	0	0	-	0
CCCCC(=O)N/N=C/c1c(O)n(CC)c(=S)[nH]c1=O	0	0	0	0	0	0
Cc1ccc(CN2CCCN(Cc3ccc(Cl)cc3)S2(=O)=O)cc1	0	0	0	0	0	0
CCCCCn1c(=O)c(C(=O)Nc2nc(CC(=O)OCC)cs2)c(O)c2ccccc21	0	71	0	0	0	0
O=C(Nc1cc(Cl)cc(Cl)c1)N1Cc2ccccc2-n2nncc2C1	-	-	-	0	-	-

Screens from PubChem BioAssay.
